We go through 23 compounds from PubChem BioAssay (EPA / NIEHS).

Results filed as inconclusive are left out. The source made the active and inactive calls. The calls were made as follows: active = hit-call score of the fitted dose curve at least 0.9, where 1 is the maximum; inconclusive = response in the unintended direction; inactive = score below 0.9.

Chain of Estrogen-related receptor gamma (Homo sapiens) (P62508 whole entry, looked up): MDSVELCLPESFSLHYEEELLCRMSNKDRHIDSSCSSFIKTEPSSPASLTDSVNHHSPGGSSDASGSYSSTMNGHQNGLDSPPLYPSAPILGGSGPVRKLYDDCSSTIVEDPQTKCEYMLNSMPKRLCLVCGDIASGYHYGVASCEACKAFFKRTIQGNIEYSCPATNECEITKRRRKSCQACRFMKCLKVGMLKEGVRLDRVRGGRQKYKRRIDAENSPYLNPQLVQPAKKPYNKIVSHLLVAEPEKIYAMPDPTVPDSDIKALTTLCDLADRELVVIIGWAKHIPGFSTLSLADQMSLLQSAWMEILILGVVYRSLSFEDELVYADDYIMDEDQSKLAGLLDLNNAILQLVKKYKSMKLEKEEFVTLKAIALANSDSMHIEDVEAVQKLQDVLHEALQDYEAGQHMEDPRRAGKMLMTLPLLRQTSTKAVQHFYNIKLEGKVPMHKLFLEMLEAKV

The assay has as its target Estrogen-related receptor gamma (Homo sapiens) (UniProt P62508). Put plainly: ATG_ERRg_TRANS: Attagene TRANS-FACTORIAL HepG2 Assay for human Estrogen-Related Receptor gamma (ERRg) (AID 2282977).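 Also: hits increase reporter signal over DMSO so potencies reflect activators.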 Conditions: HepG2 Attagene TRANS reporter, ERRg transactivation. As for the experimental part:
ATG_TRANS is a cell-based, multiplexed-readout assay that uses HepG2, a human liver cell line, with measurements taken at 24 hours after chemical dosing in a 24-well plate.ATG_ERRg_TRANS is one of 30 assay component(s) measured or calculated from the ATG_TRANS assay. It is designed to make measurements of mRNA induction, a form of inducible reporter, as detected with fluorescence intensity signals by Reverse transcription polymerase chain reaction (RT-PCR) and Capillary electrophoresis technology.Data from the assay component ATG_ERRg_TRANS was analyzed into 1 assay endpoint. This assay endpoint, ATG_ERRg_TRANS, was analyzed in the positive analysis fitting direction relative to DMSO as the negative control and baseline of activity. Using a type of inducible reporter, measures of mRNA for gain-of-signal activity can be used to understand the reporter gene at the transcription factor-level as they relate to the gene ESRRG. Furthermore, this assay endpoint can be referred to as a primary readout, because this assay has produced multiple assay endpoints where this one serves a reporter gene function. To generalize the intended target to other relatable targets, this assay endpoint is annotated to the nuclear receptor intended target family, where the subfamily is steroidal.
Human liver HepG2 cells are transiently transfected with multiple reporter transcription units (MRTUs) in 6-well plates using FuGene 6 reagent (Roche; 3 ml FuGene/1 mg DNA). The MRTU constructs are regulated by a cis-regulating element (promoter). […] A major difference between the CIS and TRANS system is that in CIS activities of endogenous TFs are measured, whereas the TRANS assay evaluates changes in activities of exogenous, chimeric NR-Gal4 proteins. […] At the end of 24 hour incubation, total RNA was isolated using TriZol reagent (Invitrogen). The isolated RNA is then reverse-transcribed using oligo(dT) primer and Mo-MLV reverse transcriptase (Invitrogen) with DNAse I (Ambion) treatment for 30 min. The one-tenth of the produced cDNA was amplified by PCR using Taq DNA polymerase (Invitrogen) and two reporter sequence-specific primers. The PCR products were fluorescently labeled by primer extension with 6-arboxyfluorescein (6-FAM) 5'-labeled reporter sequence-specific primer (2 min at 95 C, 20 s at 68 C and 10 min at 72 C) and these products were digested with 5U of HpaI (New England Biolabs) for 2h at 37 C. The fragments were purified using Qiaquick PCR columns (Qiagen), analyzed on an ABI 3130xL genetic analyzer (Applied Biosystems) with peak positions identified by using a set of X-rhodamine (ROX)-labeled MapMarker1000 molecular weight standards (BioVentures). The raw capillary electrophoresis data was processed using Attagraph software (Attagene).
Take `COCC(C)O` (stereo not drawn): the result was inactive. For `NC(=O)N(O)[C@@H]1C=C[C@H](Oc2cccc(Oc3ccc(F)cc3)c2)C1` the value was “inactive”; for `COc1cc(CCC(=O)CC(=O)CCc2ccc(O)c(OC)c2)ccc1O`, “inactive”; for `CC(C)(C)c1ccc(O)c(C(C)(C)C)c1`, “inactive”.

For `CCCCCCCCOC(=O)CCCCCCCCC(=O)OCCCCCCCC`, the compound was classed as inactive.

On to `FC(F)(I)C(F)(F)C(F)(F)C(F)(F)C(F)(F)C(F)(F)I`, for which the compound was called inactive. The same measure for `Cc1cc(CCN2CCN(c3nsc4ccccc34)CC2)cc2c1NC(=O)CC2(C)C`: “inactive”; for `Oc1cccc(O)c1`: “inactive”. The same measure for `Cc1ccc(S(=O)(=O)O)c(C)c1`: “inactive”; for `CC(=O)CC(C)(C)O`: “inactive”; for `CCCCC[C@H](O)CC(=O)CCc1ccc(O)c(OC)c1`: “inactive”. The same measure for `CCCOC(=O)c1ccc(O)cc1`: “inactive”; for `O=C(/C=C/c1ccc(O)cc1)CC(=O)/C=C/c1ccc(O)cc1`: “inactive”; for `O=C(O)c1ccccc1C(c1ccc(O)cc1)c1ccc(O)cc1`: “inactive”.

For `CN(C)C=O`, the compound was classed as inactive. The same measure for `OCCC(F)(F)C(F)(F)C(F)(F)C(F)(F)C(F)(F)C(F)(F)C(F)(F)C(F)(F)F`: “inactive”; for `CCC(=C(c1ccc(O)cc1)c1ccc(OCCN(C)C)cc1)c1ccccc1`: “inactive”. The same measure for `N#C[C@@H]1CC(F)(F)CN1C(=O)CNC1CC2CCC(C1)N2c1ncccn1` (stereo partly drawn): “inactive”.

As for `NC(=O)N1C(=O)C(C(=O)c2cc(Cl)cs2)c2cc(F)c(Cl)cc21` (stereo not drawn), the compound was classed as inactive. For `CCc1nn(C2CCCCC2)c2cc(C3(C#N)CCC(C(=O)O)CC3)ccc12` (stereo not drawn) the value was “inactive”; for `CCCCCCCCCCCCCC[N+](C)(C)C`, “inactive”. With `CC(O)CO` (stereo not drawn), the result was inactive. The same measure for `CCCCCCC(=O)O`: “inactive”.
